Results reported in PubChem BioAssay.
The source made the active and inactive calls.

Experiments:
[1] = E. coli DRC41 culture turbidity changes, primary screen, E. coli filamentation inducer project, strain DRC41, OD650, 48 h (AID 1152);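 note: E. coli MC1000 strain DRC41 lacking acrAB efflux pump and sulA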; conditions: E. coli DRC41 (acrAB sulA), higher = more signal, called active from +8 up or from −8 down
[2] = small-molecule binders of probe aLefty1, primary screen, biochemical, small-molecule microarray, 635/667 nm fluorescence (AID 1153); conditions: higher = more signal;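 note: score merges spot fluorescence with signal-to-noise ratio from the scanned slide images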
[3] = PSAC antagonists in infected red cells, primary screen, cell-based, P. falciparum Indochina, OD700, 1 h (AID 1154); conditions: P. falciparum Indochina infected RBC osmotic lysis, higher = more signal, called active from +8 up or from −8 down
[4] = PSAC antagonists in infected red cells, primary screen, cell-based, P. falciparum Indochina, OD700, 2 h (AID 1155);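 note: lysis reports solute entry through the parasite surface anion channel PSAC; channel blockers reduce lysis of infected cells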; conditions: P. falciparum Indochina infected erythrocytes, osmotic lysis OD700; higher = more signal, called active from +8 up or from −8 down
[5] = osmotic lysis modulators in infected erythrocytes, primary screen, PSAC antagonist project, cell-based, P. falciparum Indochina, OD700, 3 h (AID 1156); conditions: higher = more signal, called active from +8 up or from −8 down
[6] = PSAC antagonists in infected red cells, primary screen, cell-based, P. falciparum Indochina, OD700, 18 h (AID 1157); conditions: P. falciparum Indochina infected erythrocytes, osmotic lysis OD700, 18 h; higher = more signal, called active from +8 up or from −8 down
[7] = modulators of S6 phosphorylation in cells, primary screen, cell-based, A549, cytoblot, luminescence, serum-stimulated (AID 1158); conditions: A549 phospho-S6 cytoblot, 5 h, higher = more signal;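 note: serum-stimulated A549 lung adenocarcinoma cells; signal is phosphorylated S6 detected by cytoblot immunostaining with HRP secondary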
[8] = target: NADPH oxidase 2 (Homo sapiens) (UniProt P04839); assay: NOX2-dependent H2O2 signal modulators, primary screen, NOX inhibitor project, cell-based, HEK293-NOX2, PMA-stimulated, Amplex Red fluorescence (AID 1159); conditions: 45 min, higher = more signal, called active from +8 up or from −8 down; note: test concentration not given here
[9] = target: NADPH oxidase 4 (Homo sapiens) (UniProt Q9NPH5); assay: NOX4-dependent H2O2 signal modulators, primary screen, NOX inhibitor project, cell-based, HEK293-NOX4, tetracycline-induced, Amplex Red fluorescence (AID 1160); conditions: 45 min, higher = more signal, called active from +8 up or from −8 down
[10] = target: NADPH oxidase 5 (Homo sapiens) (UniProt Q96PH1); assay: NOX5-dependent H2O2 signal modulators, primary screen, NOX inhibitor project, cell-based, HEK293-NOX5, Amplex Red fluorescence (AID 1161); conditions: HEK293-NOX5, ionomycin, 45 min, higher = more signal
[11] = A549 cell viability effects, profiling panel, calcein-AM fluorescence, 48 h, basal (AID 1162); conditions: higher = more signal; note: test concentration not given here
[12] = adipocyte viability effects, profiling panel, cell-based, 3T3-L1 adipocytes, calcein-AM fluorescence, 48 h, basal (AID 1163); conditions: 3T3-L1 adipocytes viability, higher = more signal; note: test concentration not given here
[13] = HepG2 cell viability effects, profiling panel, calcein-AM fluorescence, 48 h, basal (AID 1164); conditions: higher = more signal; note: test concentration not given here
[14] = MM1S cell viability effects, profiling panel, calcein-AM fluorescence, 48 h, basal (AID 1165); conditions: higher = more signal;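 note: viability of MM1S multiple myeloma cells under basal unstimulated conditions; test concentration not given here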
[15] = basal RPMI8226 viability, no added stimulus, profiling panel, cell-based, calcein-AM fluorescence, 48 h, PK04 Diversity Set (AID 1166); conditions: RPMI8226 myeloma viability, higher = more signal;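 note: cells grown under basal conditions without added stimulus; test concentration not given here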
[16] = basal HepG2 mitochondrial membrane potential changes, profiling panel, cell-based, JC-1 fluorescence, 24 h, 100 nL compound (AID 1167); conditions: higher = more signal; note: test concentration not given here
[17] = basal 3T3-L1 adipocyte mitochondrial potential changes, profiling panel, cell-based, JC-1 fluorescence, 3T3-L1 adipocytes, 24 h, 100 nL compound (AID 1168); conditions: JC-1 mitochondrial fluorescence, higher = more signal, called active from +8 up or from −8 down; note: test concentration not given here
[18] = basal RPMI8226 mitochondrial membrane potential changes, profiling panel, cell-based, JC-1 fluorescence, 24 h, 100 nL compound (AID 1169); conditions: RPMI8226 myeloma, JC-1 mitochondrial potential fluorescence, higher = more signal; note: test concentration not given here
[19] = basal MM1S mitochondrial membrane potential changes, profiling panel, cell-based, JC-1 fluorescence, 24 h, 100 nL compound (AID 1170); conditions: higher = more signal; note: test concentration not given here
[20] = A549 lung cancer cell viability effects, profiling panel, resazurin fluorescence, 24 h, PK04 Diversity Set (AID 1171); conditions: higher = more signal, called active from +8 up or from −8 down; note: test concentration not given here

Chain of NADPH oxidase 2 (Homo sapiens) (P04839 whole entry, looked up): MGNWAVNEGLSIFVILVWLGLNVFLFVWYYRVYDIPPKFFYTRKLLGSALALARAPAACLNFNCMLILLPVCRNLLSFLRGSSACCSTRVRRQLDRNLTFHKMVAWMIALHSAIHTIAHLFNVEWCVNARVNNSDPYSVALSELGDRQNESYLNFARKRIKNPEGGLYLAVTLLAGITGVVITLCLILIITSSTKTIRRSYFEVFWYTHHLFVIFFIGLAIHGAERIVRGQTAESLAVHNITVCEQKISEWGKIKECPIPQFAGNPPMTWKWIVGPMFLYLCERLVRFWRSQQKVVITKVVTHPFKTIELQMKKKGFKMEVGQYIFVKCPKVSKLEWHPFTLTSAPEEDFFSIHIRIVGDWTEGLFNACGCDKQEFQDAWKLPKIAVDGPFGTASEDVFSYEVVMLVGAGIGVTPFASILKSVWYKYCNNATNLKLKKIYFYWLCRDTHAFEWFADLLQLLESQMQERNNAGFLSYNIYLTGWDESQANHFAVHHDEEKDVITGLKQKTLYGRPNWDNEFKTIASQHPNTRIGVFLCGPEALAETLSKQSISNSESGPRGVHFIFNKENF
Chain of NADPH oxidase 5 (Homo sapiens) (Q96PH1 whole entry, looked up): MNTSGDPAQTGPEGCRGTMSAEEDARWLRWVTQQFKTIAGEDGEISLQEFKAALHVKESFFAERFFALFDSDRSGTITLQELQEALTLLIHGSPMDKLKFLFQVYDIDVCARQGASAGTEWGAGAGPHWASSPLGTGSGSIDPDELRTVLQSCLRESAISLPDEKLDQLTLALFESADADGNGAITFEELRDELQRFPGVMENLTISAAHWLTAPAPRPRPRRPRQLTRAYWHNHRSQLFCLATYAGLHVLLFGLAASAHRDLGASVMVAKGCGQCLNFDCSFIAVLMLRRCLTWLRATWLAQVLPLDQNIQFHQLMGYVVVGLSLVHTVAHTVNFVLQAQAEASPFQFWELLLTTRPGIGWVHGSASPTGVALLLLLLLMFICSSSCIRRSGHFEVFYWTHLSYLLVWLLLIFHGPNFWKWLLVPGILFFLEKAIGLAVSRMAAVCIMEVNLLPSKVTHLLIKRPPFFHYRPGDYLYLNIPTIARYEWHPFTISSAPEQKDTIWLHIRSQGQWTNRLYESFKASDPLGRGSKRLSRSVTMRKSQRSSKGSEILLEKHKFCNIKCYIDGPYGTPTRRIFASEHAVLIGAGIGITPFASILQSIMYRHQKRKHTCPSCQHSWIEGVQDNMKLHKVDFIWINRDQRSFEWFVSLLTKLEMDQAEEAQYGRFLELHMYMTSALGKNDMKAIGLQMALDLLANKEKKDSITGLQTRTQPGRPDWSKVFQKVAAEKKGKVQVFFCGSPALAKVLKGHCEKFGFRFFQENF
Chain of NADPH oxidase 4 (Homo sapiens) (Q9NPH5 whole entry, looked up): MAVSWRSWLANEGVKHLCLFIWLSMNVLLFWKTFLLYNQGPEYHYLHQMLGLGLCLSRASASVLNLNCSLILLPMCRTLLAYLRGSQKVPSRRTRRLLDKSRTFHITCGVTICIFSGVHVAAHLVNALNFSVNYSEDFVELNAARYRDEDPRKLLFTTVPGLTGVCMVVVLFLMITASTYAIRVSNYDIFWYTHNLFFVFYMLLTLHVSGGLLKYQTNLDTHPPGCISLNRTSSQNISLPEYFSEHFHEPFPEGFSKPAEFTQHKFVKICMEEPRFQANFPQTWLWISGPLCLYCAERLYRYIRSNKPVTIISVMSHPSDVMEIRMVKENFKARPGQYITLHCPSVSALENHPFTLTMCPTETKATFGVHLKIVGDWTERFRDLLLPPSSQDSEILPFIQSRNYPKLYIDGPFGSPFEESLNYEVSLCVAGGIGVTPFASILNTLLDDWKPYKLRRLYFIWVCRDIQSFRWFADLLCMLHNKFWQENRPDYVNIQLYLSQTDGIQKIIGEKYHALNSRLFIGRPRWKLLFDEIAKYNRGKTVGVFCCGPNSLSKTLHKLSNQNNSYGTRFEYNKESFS

| Structure (SMILES) | z-score [1] | composite z-score [2] | z-score [3] | z-score [4] | z-score [5] | z-score [6] | z-score [7] | z-score [8] | z-score [9] | z-score [10] | z-score [11] | z-score [12] | z-score [13] | z-score [14] | z-score [15] | z-score [16] | z-score [17] | z-score [18] | z-score [19] | z-score [20] |
| --- | --- | --- | --- | --- | --- | --- | --- | --- | --- | --- | --- | --- | --- | --- | --- | --- | --- | --- | --- | --- |
| COc1ccc([Si](C)(C)[C@H]2[C@H](CC(=O)N3CCC[C@H]3CO)O[C@@]3(C(=O)N(C)c4c(Br)cc(C)cc43)[C@@H]2C)cc1 | -0.437 (inactive) | 1 | 2.11 (inactive) | 0.179 (inactive) | -0.192 (inactive) | 0.62 (inactive) | 0.488 | 0.951 (inactive) | 0.657 (inactive) | 3.04 | 0.709 | -0.333 | -0.232 | 0.0328 | -0.63 | 0.604 | 0.123 (inactive) | -0.126 | -0.468 | 0.809 (inactive) |
| CCOC(=O)C[C@H]1[C@H](OC(=O)c2ccccc2-c2ccccc2)[C@@H](NC(=O)CC(C)C)c2cc(OCCCO)ccc2N1C(=O)c1ccccc1 | 0.822 (inactive) | 0.0816 | 0.0883 (inactive) | -1.7 (inactive) | -1.27 (inactive) | -2.84 (inactive) | 1.47 | 0.924 (inactive) | 0.899 (inactive) | -1.19 | 0.682 | 1.32 | -0.177 | -0.271 | 0.107 | 2.01 | 0.197 (inactive) | -0.986 | -0.0327 | 1.65 (inactive) |
| C=CCOC(=O)[C@@H]1[C@H]2C(=O)O[C@H](c3ccccc3)[C@H](c3ccccc3)N2[C@H](c2ccc(OCCOC(=O)[C@H]3C[C@H]4C(=O)N[C@@H](CCCCN(C)C)C(=O)N4[C@H]3c3cccc(OCCO)c3)cc2)[C@@]12C(=O)Nc1ccccc12 | 0.171 (inactive) | 0.464 | 0.323 (inactive) | 0.0285 (inactive) | -0.703 (inactive) | 0.0555 (inactive) | -0.547 | 0.209 (inactive) | -0.186 (inactive) | -0.538 | -0.555 | -0.453 | -0.113 | 0.293 | -2.17 | -1.29 | -0.5 (inactive) | -0.928 | -0.689 | 0.64 (inactive) |
| O=C1OC[C@@H](c2ccccc2)n2cc(/C=C/c3ccccc3)cc21 | 0.989 (inactive) | -0.0868 | 16.3 (active) | 0.408 (inactive) | 2.6 (inactive) | -1.8 (inactive) | 0.693 | 0.0419 (inactive) | 0.618 (inactive) | -0.408 | -0.235 | 1.75 | -0.202 | -0.472 | -0.597 | -0.564 | 0.156 (inactive) | -0.161 | -0.735 | 0.229 (inactive) |
| COC(=O)[C@@]1(Cc2ccccc2)[C@H]2c3cc(C(=O)N(C)C)n(Cc4nc5ccccc5[nH]4)c3C[C@H]2CN1C(=O)c1ccccc1 | 0.989 (inactive) | 0.0063 | 4.51 (inactive) | -0.2 (inactive) | 0.57 (inactive) | -0.949 (inactive) | 0.965 | -0.273 (inactive) | 0.839 (inactive) | -0.155 | 0.173 | -0.232 | 0.858 | -0.013 | -0.191 | -0.3 | 0.385 (inactive) | -0.303 | -0.701 | 0.0716 (inactive) |
| CCCCN1CC=CC23O[C@@H]4/C=C\CCCOC(=O)C4[C@H]2C(=O)N(CCCCCCO)[C@@H]3C1=O (stereo not given in full) | 2.36 (inactive) | 0.0927 | 1.81 (inactive) | -0.88 (inactive) | -0.75 (inactive) | -0.945 (inactive) | 3.08 | 0.873 (inactive) | 0.0146 (inactive) | 1.84 | -0.0075 | 1.61 | 0.331 | 1.42 | 0.88 | 0.608 | 1.38 (inactive) | 0.16 | -1.05 | 0.851 (inactive) |
| CC(C)C(=C=CC[C@H](O)c1cccc(OCCO)c1)C[C@H](O)c1ccccn1 | 1.21 (inactive) | 0.21 | 7.72 (inactive) | 0.631 (inactive) | 1.96 (inactive) | 0.626 (inactive) | 0.468 | -1.57 (inactive) | 0.362 (inactive) | -1.13 | 1.65 | -0.0875 | 0.731 | 0.301 | 0.942 | 0.807 | 0.259 (inactive) | 0.509 | -0.803 | 1.26 (inactive) |
| COCCCNC(=O)[C@]1(Cc2ccccc2N=[N+]=[N-])N=C(c2ccc(OCCCO)cc2)O[C@@H]1c1ccccc1 | -0.112 (inactive) | 0.749 | 28.8 (active) | 22.5 (active) | 2.38 (inactive) | 3.2 (inactive) | 0.008 | -2.28 (inactive) | 0.471 (inactive) | 0.124 | -0.751 | 0.16 | -0.757 | -3.22 | -3.9 | 2.34 | 1.84 (inactive) | -1.27 | -0.774 | 0.345 (inactive) |
| CCCC1(C(=O)OC)C=C2C(=C(C(C)C)C(=O)C2C)CN1 (stereo not given) | -2.12 (inactive) | 0.062 | 2.85 (inactive) | 0.364 (inactive) | 0.454 (inactive) | 0.57 (inactive) | -0.598 | 0.216 (inactive) | -1.15 (inactive) | -3.15 | -1.47 | 0.273 | -0.0319 | 0.313 | -0.316 | -1.45 | -1.43 (inactive) | -0.613 | -0.458 | -0.898 (inactive) |
